Screening results as filed in PubChem BioAssay.
TrxR1 substrate – rat thioredoxin reductase 1 substrate activity; Potency, µM (series often up to 114 µM), for inactives: top-dose activity change, negative = substrate turnover; O89049; purified TrxR1 substrate turnover, NADPH consumption readout; AID 588456; actives 0.01% (n = 390,000); note: % is set by controls: 0 for no effect and ±100 for the full control effect; nearly all actives have a fitted effect of over 50% in size
Target sequence (O89049 whole entry, looked up): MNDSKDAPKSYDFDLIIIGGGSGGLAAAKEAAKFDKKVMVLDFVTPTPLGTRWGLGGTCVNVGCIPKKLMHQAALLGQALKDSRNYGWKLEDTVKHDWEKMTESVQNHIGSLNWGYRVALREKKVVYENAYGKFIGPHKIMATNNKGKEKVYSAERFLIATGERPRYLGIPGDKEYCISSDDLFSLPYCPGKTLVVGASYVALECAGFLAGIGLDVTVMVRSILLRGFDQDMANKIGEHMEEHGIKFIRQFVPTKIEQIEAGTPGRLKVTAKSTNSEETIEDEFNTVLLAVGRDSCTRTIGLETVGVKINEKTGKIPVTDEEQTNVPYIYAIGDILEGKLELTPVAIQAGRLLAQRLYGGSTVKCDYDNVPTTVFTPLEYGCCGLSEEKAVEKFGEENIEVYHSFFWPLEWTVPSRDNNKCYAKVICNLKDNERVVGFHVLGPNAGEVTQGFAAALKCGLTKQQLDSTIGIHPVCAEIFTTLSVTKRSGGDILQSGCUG
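Rat TrxR1, dispensed at 90 nM, was prereduced with 400 uM NADPH (final) for 5 min at ~22 deg C, then incubated with compound 15 min before 400 uM selenite. A first-read NADPH fluorescence drop versus no-compound background flagged substrates.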
rTrxR1 inhibitor – inhibitors of rat thioredoxin reductase 1; Potency, µM (doses to about 114 µM), inactives show at the highest dose activity change, negative = inhibition, most hits filed as inhibitors; O89049; recombinant rTrxR1, NADPH fluorescence consumption, selenite substrate; actives 1% (n = 390,000); AID 588453; note: % is set by controls: 0 for no effect and ±100 for the full control effect; nearly all actives have a fitted effect of over 65% in size
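Rat TrxR1 (90 nM in the dispensed reagent) was pre-reduced with 400 uM NADPH for 5 min at room temperature, then incubated with compound for 15 min. After 400 uM selenite was added, NADPH fluorescence (Ex 340/Em 450 nm) was followed for 8 min.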
Mito fusion yeast – inhibitors of mitochondrial division or activators of mitochondrial fusion | S. cerevisiae fusion-defective mutant growth rescue, CellTiterGlo 48 h | Potency, µM (doses to about 46.1 µM), for inactives: at the highest dose growth rescue (activation), hits mostly activators | actives 0.23% (n = 320,000) | AID 485298; note: % of control where 0% means no effect; nearly all actives have a fitted effect of over 45% in size
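Yeast fusion mutant, YPEG (non-fermentable carbon), compound, 48 h at 37C non-permissive; CellTiterGlo added, 10 min RT, luminescence read. Rescued growth = division inhibition.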
mIDH1 inhibitor – blocks human mutant IDH1 R132H enzyme; O75874; IDH1-R132H enzyme, NADPH consumption, diaphorase/resazurin fluorescence; Potency, µM (doses to about 76.6 µM), without a hit: at the highest dose activity change, negative = inhibition, hits mostly inhibitors; actives 0.093% (n = 390,000); AID 602179; note: % is set by controls: 0 for no effect and ±100 for the full control effect; nearly all actives have a fitted effect of over 65% in size
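IDH1-R132H (0.5 ug/mL) preincubated 30 min with compound, then NADPH (0.016 mM) and alpha-KG (2 mM) added; 80 min at RT, pH 7.5. Remaining NADPH coupled via diaphorase/resazurin to fluorescence (540/590 nm); concentration-response curves normalized to no-enzyme control.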
A549 tox – counter-screen for Nrf2 inhibitors: cytotoxicity in A549 cells; Potency, µM (top dose mostly 46 µM), without a hit: at the top dose activity change, negative = cytotoxicity, hits mostly inhibitors; A549 ARE-Fluc cells, CellTiter-Fluor viability, 18-24 h; AID 504648; actives 0.16% (n = 390,000); note: % is set by controls: 0 for no effect and ±100 for the full control effect
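A549 ARE-Fluc cells in 5% FBS OPTI-MEM, 5000 cells/well, rested 2 h then exposed to compounds in concentration-response for 18-24 h at 37 °C. Viability by CellTiter-Fluor fluorescence (Ex 405/Em 525) after 30 min; luciferase luminescence (BugLite, 15 min, RT) read afterwards.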
Nrf2 block – Nrf2 pathway inhibition | Potency, µM (top dose mostly 46 µM), without a hit: at the top dose activity change, negative = inhibition, actives largely listed as inhibitors | actives 2.1% (n = 360,000) | A549 ARE-Fluc reporter, luciferase luminescence, 18-24 h; note: % is set by controls: 0 for no effect and ±100 for the full control effect; nearly all actives have a fitted effect of over 60% in size
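A549 ARE_Fluc cells (5000/well, 5% FBS OPTI-MEM) pre-incubated 2 h, then treated with compounds 18-24 h at 37C/5% CO2 in concentration-response. CellTiter-Fluor viability read first; BugLite luciferase luminescence after 15 min at room temperature gives Nrf2 activity.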
* marks the source's active call; other numbers are inactive results; ? = inconclusive; . = not tested or not shown; [ ] = dose if it differs, or a comment. Most compounds without a hit are left out; they make up all but 3.1% or so of the library. Calls come from the whole dose curve; as a rule, active = well fitted curve in the direction sought with a large enough effect; inconclusive = small, poorly fitted or top-dose-only effect, or another doubt; inactive = no such curve, though single readings can be large; an effect the other way counts as inactive or inconclusive. Potency is the fitted concentration of half-maximal effect.

SMILES | TrxR1 substrate | rTrxR1 inhibitor | Mito fusion yeast | mIDH1 inhibitor | A549 tox | Nrf2 block
CC(C)(C)n1ncc2c(=O)n(Cc3cccc(-c4cccs4)c3)cnc21 | -4.8% | 18.5% | . | . | . | .
COc1ccc(C(=O)NC2CCCc3c2cnn3-c2ccc(C)c(C)c2)c(OC)c1OC (centres undefined) | -7.2% | 9.3% | -5.4% | -10.6% | -10.5% | 13µM*
O=C(NCc1ccncc1)C(=O)N/N=C/c1ccc(OCc2ccccc2)cc1 | 4.3%[57.1 µM] | 33.8%[57.1 µM] | 17.8% | 9.0% | -1.7% | -6.4%
COC(=O)/C=C\C(C#N)(C#N)N=Cc1ccc(OC)cc1 | -5.3% | 2.24µM* | . | 6.3% | ? | ?
COc1ccc(C=C2C(=O)OC(C)(C)OC2=O)cc1OC | 4.7%[57.1 µM] | ? | -3.0% | 16.2% | -0.9% | -0.2%
COc1ccccc1N1CCN(c2cc(C)nc3nncn23)CC1 | -6.3% | -10.5% | . | 38.9% | -1.0% | 0.0%
CCN(CC)c1ccc(N=Cc2ccc([N+](=O)[O-])o2)cc1 | 6.1% | 3.16µM* | -6.5% | 13.8% | -24.8% | ?
CCOc1ccccc1C(=O)N1CCc2cc(OC)c(OC)cc2C1COc1ccc(OC)cc1 (centres undefined) | -1.2%[57.1 µM] | 11.8%[57.1 µM] | . | 6.9% | 2.7% | .
COc1ccc(NC(=O)CSc2nc(-c3ccccc3)[nH]c2-c2ccccc2)cc1OC | 1.7% | 8.0% | . | 4.5% | -18.5% | 16.4µM*
Nc1nnc(SCC(=O)c2ccccc2)s1 | -5.4% | -17.5% | 0.6% | -3.3% | -2.0% | 11.4%
CCCCCCCCCC[n+]1ccc(/C=C/c2c[nH]c3ccccc23)cc1 | -1.5% | ? | . | . | . | .
O=C(C[N+]12CN3CN(CN(C3)C1)C2)c1ccc(O)c(O)c1 | -4.6% | -31.3% | . | . | . | .
CCN(CC)c1ccc(N=Cc2ccccc2[N+](=O)[O-])cc1 | -17.1% | 70.8µM* | -14.6% | 11.6% | -15.9% | ?
Cc1cc2c(s1)c1cnn(Cc3ccc(S(C)(=O)=O)cc3)c(=O)c1n2C | . | . | . | . | -13.6% | 20.6µM*
CC(=O)c1c(C)[nH]c(C(=O)OCc2ccccc2)c1C | 1.2%[57.1 µM] | 5.4%[57.1 µM] | ? | 2.2% | 3.7% | ?
COC(=O)c1c(-c2ccc(C)cc2)csc1NC(=O)Cc1ccc(OC)c(OC)c1 | -8.1% | -21.0% | -0.1% | 3.6% | -2.1% | 18.4µM*
CCN(C)c1ccc(/C=C/c2ccnc3ccccc23)cc1 | -5.7% | -10.3% | . | . | . | .
CN(C)c1ccc(/C=C2\C(=O)/C(=C\c3ccc(N(C)C)cc3)c3ccccc32)cc1 | -11.7% | 6.0% | . | . | . | .
Cn1c(/C=C/c2ccc(Cl)cc2Cl)c([N+](=O)[O-])c(=O)n(C)c1=O | 2.2% | 4.7% | -18.0% | -10.3% | ? | 25.9µM*
COc1ccc(NC(=O)C2CCC2)cc1S(=O)(=O)Nc1cc(C)ccc1Br | 4.4%[57.1 µM] | -7.4% | . | 2.0% | ? | 20.6µM*
CC(C)(C)OC1NS(=O)(=O)OCC1NCOC(Cl)(Cl)Cl (centres undefined) | 5.4% | 1.78µM* | -1.1% | -14.0% | -2.6% | -1.9%
O=C(CCl)N(Cc1cc(=O)[nH]c2ccccc12)c1ccccc1 | 12.7%[57.1 µM] | ? | -17.5% | -0.1% | -12.6% | 23.1µM*
Cc1c(F)cccc1Cn1cnc2c(cnn2C(C)(C)C)c1=O | -7.5% | 3.2% | . | . | . | .
CCc1ccc(NS(=O)(=O)c2ccc3oc(=O)c4ncn(CC)c4c3c2)cc1 | -5.3% | 7.4% | . | -6.5% | 2.2% | -3.2%
Cn1c(=O)c(=O)n(C)c2cc(N3CCOCC3)c(NS(=O)(=O)c3ccc(F)c(Cl)c3)cc21 | -3.2% | 8.6% | 1.6% | -8.2% | 3.7% | -2.0%
SMILES | TrxR1 substrate | rTrxR1 inhibitor | Mito fusion yeast | mIDH1 inhibitor | A549 tox | Nrf2 block
Cc1ccc2nc(COc3ccccc3NC(=O)c3ccccc3F)cc(=O)n2c1 | 3.5%[57.1 µM] | 3.9%[57.1 µM] | . | 9.9% | 0.5% | .
COc1ccc(C(=O)OC(C)C(=O)NC(C)CCc2ccccc2)c(OC)c1 (centres undefined) | 1.3% | 7.1% | 11.2µM* | 0.0% | -4.2% | -12.9%
CCC(=O)N(CCC(c1ccco1)c1ccccc1OC)Cc1cccs1 (centres undefined) | 3.3% | 35.5µM* | 17.3% | -16.1% | 2.7% | -27.0%
O=C(COC(=O)/C=C/c1ccco1)NC1CCCCC1 | -12.3% | 50.1µM* | -0.7% | 2.7% | 0.0% | -3.1%
COc1cc2[nH]c3c(N4CCN(c5ccccn5)CC4)ncnc3c2cc1OC | 24.3%[57.1 µM] | -1.9%[57.1 µM] | -4.5% | 5.3% | -6.7% | ?
COc1ccc(-c2cn3nc(N4CCCC(C(=O)Nc5ccc(C)c(C)c5)C4)sc3n2)cc1 (centres undefined) | -9.0% | 13.3% | . | -19.6% | -1.4% | -6.2%
COc1ccc(NC(=O)/C=C/c2ccc(OC(F)F)cc2)cn1 | -13.3% | -5.7% | 4.6% | 12.9% | -18.2% | 18.4µM*
Cc1ccc(-n2nc(C)c3c(C)c(CCC(=O)NCc4ccc(Cl)cc4)c(C)nc32)cc1 | 37.2% | 33.7% | . | . | 9.0% | 6.6%
COc1ccc(CNC(=O)Cn2c(=O)nc(-c3ccccc3F)c3cc(Cl)ccc32)cc1OC | -2.3%[57.1 µM] | 7.5%[57.1 µM] | . | -13.3% | 16.4µM* | .
O=C(O)c1ccc(Cl)c(S(=O)(=O)N2CCCCCC2)c1 | 9.4% | 12.8% | -2.2% | 0.1% | ? | 25.9µM*
O=C(c1cc(-c2ccccc2O)on1)N1CCc2ccccc2C1 | 3.8%[57.1 µM] | 8.9%[57.1 µM] | 0.7% | 13.9% | -5.2% | 17.1%
Cn1nc(-c2cccnc2)nc2c(=O)n(C)c(=O)nc1-2 | ? | -21.0% | . | . | 6.51µM* | 7.31µM*
Cc1nc(SCC(=O)Nc2ccc(F)cc2)c(C#N)c(C)c1CC(=O)c1ccc(Br)cc1 | -5.3% | 5.9% | -4.6% | 5.1% | 11.6µM* | 13µM*
CCOC(=O)c1ccc(NC(=O)c2cccc3c(=O)c4c([nH]c23)CCCC4)cc1 | 1.7% | 1.7% | . | -13.8% | -0.1% | 8.6%
CCC(=O)NC(c1ccc(C)cc1)c1cc([N+](=O)[O-])c2cccnc2c1O (centres undefined) | ? | -32.9% | 7.5% | -18.9% | -19.4% | 23.1µM*
